ELG1 repair inh – qHTS screen for small molecules that inhibit ELG1-dependent DNA repair in human embryonic kidney (HEK293T) cells expressing luciferase-tagged ELG1 | AID 504467, 2011 | HEK293T ELG1-luciferase reporter, luminescence, 16 h; DNA damage induced by 5-fluorouridine | 330,000 tested, 2.3% active | Potency, µM (series often up to 46.1 µM), inactives show top-dose activity change, negative = inhibition, hits mostly inhibitors; further: on the % scale 0 is the no-effect control and ±100 the full control effect; nearly all actives have a fitted effect of over 55% in size
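HEK293T cells expressing luciferase-tagged ELG1 (2,000/well) received 5-Fluorouridine plus compound or DMSO for 16 hr at 37 °C. Luciferase was read by ONE-Glo luminescence after 30 min at room temperature.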
ELG1 genotoxic – qHTS screen for small molecules that induce genotoxicity in human embryonic kidney (HEK293T) cells expressing luciferase-tagged ELG1 | HEK293T ELG1-luciferase reporter, luminescence, 16 h | Potency, µM (doses to about 46 µM), without a hit: at the highest dose activity change, positive = activation, most hits filed as activators | 330,000 tested, 1.3% active | AID 504466, 2011; further: % of control where 0% means no effect; nearly all actives have a fitted effect of over 60% in size
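Genotoxicity was scored as increased ELG1-luciferase reporter signal, measured by ONE-Glo luminescence (30 min, room temperature). Compound or vehicle exposure of the HEK293T reporter cells lasted 16 hr at 37°C.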
A-T KAP1 phos – qHTS Assay for Identifying a Potential Treatment of Ataxia-Telangiectasia | F2112 A-T fibroblasts, KAP-1 phosphorylation AlphaLISA; neocarzinostatin DNA damage 30 min before lysis | Potency, µM (highest dose often 57.5 µM), without a hit: top-dose activation, actives largely listed as activators | AID 485349, 2010 | 320,000 tested, 0.19% active; further: % of control where 0% means no effect; nearly all actives have a fitted effect of over 45% in size
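hTERT-immortalized A-T patient fibroblasts (F2112), 500 cells/well in OPTI-MEM, 1% FBS, got compounds for 60 min, then NCS for 30 min at 37C. Lysates were then assayed for phospho-KAP-1 by AlphaLISA (anti-pKAP1 donor, anti-KAP1 acceptor beads), 6 hr at 25C.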
MCF10A rerep – A quantitative high throughput screen for small molecules that induce DNA re-replication in MCF 10a normal breast cells; MCF 10A DNA re-replication, Hoechst nuclear intensity, 48 h; Potency, µM (highest dose often 46.1 µM), without a hit: at the top dose activity, positive = re-replication, hits mostly activators; 350,000 tested, 2.9% active; AID 624296, 2012; further: % of control where 0% means no effect; nearly all actives have a fitted effect of over 50% in size
SW480 rerep – A quantitative high throughput screen for small molecules that induce DNA re-replication in SW480 colon adenocarcinoma cells; 340,000 tested, 1.8% active; SW480 DNA re-replication, Hoechst DNA content imaging, 48 h; Potency, µM (doses to about 46.1 µM), for inactives: at the highest dose re-replication activation, actives largely listed as activators; further: % of control where 0% means no effect; nearly all actives have a fitted effect of over 55% in size
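Compounds, transferred as 23 nL by pin tool, were incubated with cells for 48 hr; DNA content per nucleus was then quantified by Hoechst staining and fluorescence plate imaging.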
p53 reactivation – qHTS assay for re-activators of p53 using a Luc reporter; H1299 p53-A138V BP100-luciferase reporter, luminescence, 24 h; Potency, µM (series often up to 92.2 µM), inactives show at the top dose activity change, positive = activation, most hits filed as activators; 320,000 tested, 0.063% active; further: % of control where 0% means no effect; nearly all actives have a fitted effect of over 45% in size
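H1299 (p53-null), stable ts p53-A138V + BP100-Luc; 1000 cells/well, Opti-MEM/10% FBS; cpd 4 pt, 1:5; 24 h, 37 deg C, 5% CO2; detection reagent 10 min RT; luminescence.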
Starred values were filed as active, the others as inactive; ? = inconclusive; / = not tested or not shown; [ ] = dose if it differs, or a comment. Rows were chosen to be rich in hits. Some 7.1% of all compounds tested hit in one or more screens of this group. The call rests on the fitted dose curve; in most records, active means well fitted curve in the direction sought with a large enough effect; inconclusive means small, poorly fitted or top-dose-only effect, or another doubt; inactive means no such curve, though single readings can be large; an effect the other way counts as inactive or inconclusive. Potency means the concentration at half of the fitted maximal effect.

SMILES | ELG1 repair inh | ELG1 genotoxic | A-T KAP1 phos | MCF10A rerep | SW480 rerep | p53 reactivation
COc1ccccc1CCn1c(N)c(C#N)c2nc3ccccc3nc21 | ? | -2% | 31% | ? | ? | -6%
Cc1ccc(N2CC(C(=O)N3CCC(C(=O)NCCCOC(C)C)CC3)CC2=O)cc1 (configuration not stated) | 13% | 6% | -4% | 0% | -2% | -1%
NS(=O)(=O)c1ccc(Cl)cc1[N+](=O)[O-] | 0% | 13% | 18% | 0% | -4% | 3%
C=CC(=O)N=c1sc2ccccc2n1-c1ccccc1 | -8% | -11% | -4% | ? | 3.3µM* | -14%
COCCCNC(=O)/C(C#N)=C/c1c(N2CCN(C)CC2)nc2ccccn2c1=O | 2% | -2% | ? | 21µM* | ? | 4%
Cc1ccnc(NC(=O)c2ccc3[nH]c(=O)c(=O)[nH]c3c2)c1 | 17% | 0% | 2% | -4% | ? | 14%
Cn1c2ccccc2c(=O)c2ccc(F)cc21 | 24% | 16% | ? | ? | 16µM* | /
Clc1ccc(SCc2csc(N3CCOCC3)n2)cc1 | ? | 8% | -4% | -3% | -7% | 28%
N#C/C(=C\c1cccc(Oc2ccc(C(F)(F)F)cc2[N+](=O)[O-])c1)c1nc2ccccc2[nH]1 | 16% | 0% | -3% | 18µM* | 4% | -1%
Cc1ccnc(N/N=C/c2ccco2)n1 | ? | ? | / | 2.9µM* | 16µM* | 12%
Cc1ccccc1N=C1NC(=O)/C(=C/c2cccnc2)S1 | 21µM* | -14% | 8% | ? | -23% | -6%
c1ccc(-c2nnc(-c3ccco3)o2)cc1 | ? | 2.1µM* | 3% | 5% | 0% | ?
CC1CCc2nc(NC(=O)CN3CCN(Cc4ccc5c(c4)OCO5)CC3)sc2C1 (configuration not stated) | 12µM* | -9% | 8% | 13µM* | 2% | ?
O=C(Nc1ccccc1Cl)N1CCN(c2ccc3nnc(-c4ccc(F)cc4)n3n2)CC1 | 21µM* | -7% | 5% | 12% | -3% | -15%
N=C1N(c2ccccc2)C(=S)C(=Nc2ccccc2)N1c1ccccc1 | / | / | / | 18µM* | ? | /
COCCCN(C(=O)Cc1csc(-c2cccc(Cl)c2)n1)c1c(N)n(Cc2ccccc2)c(=O)[nH]c1=O | ? | 4% | 5% | 1% | 0% | 0%

Screening results deposited in PubChem by National Center for Advancing Translational Sciences (NCATS).
